Results taken from PubChem BioAssay (EPA / NIEHS).
Values joined by “and” are separate entries in the source; they are usually repeats but may differ in a detail not shown here. Identical values can stand only once. Results filed as inconclusive are left out. A structure can be active in one record and inactive in another. Active and inactive are the calls of the source. How the source made its calls, unless noted: active means hit-call score of the fitted dose curve at least 0.9, where 1 is the maximum; inconclusive means response in the unintended direction; inactive means score below 0.9.

Columns and labels:
TIMP1, TIMP1 (gene 7076) = experiment: LTEA_HepaRG_TIMP1: Life Technologies and Expression Analysis (LTEA) Assay for TIMP1 using HepaRG (AID 2283534; active means hit-call score of the fitted dose curve at least 0.9, where 1 is the maximum; inactive means score below 0.9); conditions: mRNA level, 48 h; actives raise or lower the signal
In short: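 Bidirectional change in TIMP1 transcript versus 0.5% DMSO, measured by TaqMan qRT-PCR with three housekeeping genes for normalization. HepaRG human liver cells dosed 48 h in duplicate, top concentration 100 uM with half-log dilutions.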

[1] = read-out: Tumor necrosis factor receptor 1 (TNFRSF1A), TNFRSF1A (gene 7132); experiment: LTEA_HepaRG_TNFRSF1A: Life Technologies and Expression Analysis (LTEA) Assay for Tumor necrosis factor receptor 1 (TNFRSF1A) using HepaRG (AID 2283535; active means hit-call score of the fitted dose curve at least 0.9, where 1 is the maximum; inactive means score below 0.9); conditions: mRNA level, 48 h; actives raise or lower the signal
In short: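 mRNA measured by qRT-PCR (TaqMan, Fluidigm arrays) against ACTB/GAPDH/POLR2A housekeepers after 48 h chemical exposure of HepaRG cells. Top concentration 100 uM, half-log 8-point series, duplicates; vehicle 0.5% DMSO, both fit directions.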

[2] = read-out: Thyroid Hormone Responsive (THRSP), THRSP (gene 7069); experiment: LTEA_HepaRG_THRSP: Life Technologies and Expression Analysis (LTEA) Assay for Thyroid Hormone Responsive (THRSP) using HepaRG (AID 2283536; active means hit-call score of the fitted dose curve at least 0.9, where 1 is the maximum; inactive means score below 0.9); conditions: mRNA level, 48 h; actives raise or lower the signal
In short: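 mRNA induction or loss relative to 0.5% DMSO vehicle was fitted bidirectionally across an eight-point curve whose highest exposure was 100 uM. Human HepaRG liver cells received chemicals in duplicate over 48 h before RNA extraction.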

[3] = read-out: Cellular tumor antigen p53 (Homo sapiens) (UniProt P04637); experiment: LTEA_HepaRG_TP53: Life Technologies and Expression Analysis (LTEA) Assay for Tumor Protein P53 (TP53) using HepaRG (AID 2283537; active means hit-call score of the fitted dose curve at least 0.9, where 1 is the maximum; inactive means score below 0.9); conditions: mRNA level, 48 h; actives raise or lower the signal
In short: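 TP53 transcript measured by qRT-PCR, normalized to three housekeeping genes, after 48 h treatment of human HepaRG cultures with chemicals from 100 uM downward in half-log steps (0.5% DMSO vehicle, serum-free induction medium). Up- or down-regulation fitted against DMSO.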

[4] = read-out: UDP glucuronosyltransferase (UGT1A1), UGT1A1 (gene 54658); experiment: LTEA_HepaRG_UGT1A1: Life Technologies and Expression Analysis (LTEA) Assay for UDP glucuronosyltransferase (UGT1A1) using HepaRG (AID 2283538; active means hit-call score of the fitted dose curve at least 0.9, where 1 is the maximum; inactive means score below 0.9); conditions: mRNA level, 48 h; actives raise or lower the signal
In short: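 Human liver HepaRG cultures receive test chemical for 48 h, up to 100 uM in 0.5% DMSO, with phenobarbital induction controls. UGT1A1 mRNA is measured by qRT-PCR and normalized to ACTB, GAPDH and POLR2A.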

[5] = read-out: X-box binding protein 1 (XBP1), XBP1 (gene 7494); experiment: LTEA_HepaRG_XBP1: Life Technologies and Expression Analysis (LTEA) Assay for X-box binding protein 1 (XBP1) using HepaRG (AID 2283540; active means hit-call score of the fitted dose curve at least 0.9, where 1 is the maximum; inactive means score below 0.9); conditions: mRNA level, 48 h; actives raise or lower the signal
In short: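 XBP1 transcript by qRT-PCR (housekeeping-normalized: ACTB, GAPDH, POLR2A) after 48 h chemical treatment of HepaRG cells, 8-point half-log series topping at 100 uM, vehicle 0.5% DMSO. Gain and loss of signal fitted relative to DMSO.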

[6] = LTEA_HepaRG_LDH_cytotoxicity: Cytotoxicity Assessment in the Life Technologies and Expression Analysis (LTEA) Assay (AID 2283563);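 on AC50: LDH activity released into spent culture medium as a marker of cell death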
In short: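 LDH release into culture medium read after 48 h chemical treatment of HepaRG cells. Duplicate wells, eight-point half-log series topping at 100 uM, 0.5% DMSO vehicle and baseline.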

[7] = TOX21_p53_BLA_p2_viability: Viability Assessment in the Tox21 HCT-116 p53 Agonism Beta-lactamase Assay, Phase 2 (AID 2283591);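 further: compound exposure lasted 16 h at 37 °C; actives lower the ATP signal meaning cytotoxicity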
In short: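 Cytotoxicity readout: CellTiter-Glo ATP luminescence, 30 min at room temperature, after the beta-lactamase read. Cells were HCT116 exposed 16 h at 37C to compounds pin-transferred at 217-fold dilution from DMSO stocks.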

[8] = TOX21_p53_BLA_p3_viability: Viability Assessment in the Tox21 HCT-116 p53 Agonism Beta-lactamase Assay, Phase 3 (AID 2283593);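 further: cells exposed to compound for 16 h before reading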
In short: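 Cellular ATP was quantified by CellTiter-Glo luminescence, read after 30 min at room temperature. Beforehand, HCT116 cells (4000/well) received compound 5 h post-seeding, 217-fold diluted from DMSO, then incubated 16 h at 37C.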

[9] = biological target: Cellular tumor antigen p53 (Homo sapiens) (UniProt P04637); experiment: TOX21_p53_BLA_p3_ratio: Tox21 HCT-116 p53 Agonism Beta-lactamase Assay, Ratio, Phase 3 (AID 2283596)
In short: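 HCT116 p53-bla cells (4000/well) given compound in DMSO (217-fold dilution) after 5 h, incubated 16 h at 37C. CCF4-AM substrate 2 h at room temperature; 460/530 nm emission ratio, gain fitted against DMSO.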

[10] = biological target: Cellular tumor antigen p53 (Homo sapiens) (UniProt P04637); experiment: TOX21_p53_BLA_p5_ratio: Tox21 HCT-116 p53 Agonism Beta-lactamase Assay, Ratio, Phase 5 (AID 2283599)
In short: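 Beta-lactamase reporter ratio (blue 460 nm over green 530 nm, 405 nm excitation) after 2 h CCF4-AM loading, in HCT-116 cells exposed 16 h at 37 C to compounds pinned at 217-fold dilution. Increases relative to DMSO baseline scored.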

[11] = TOX21_p53_BLA_p5_viability: Viability Assessment in the Tox21 HCT-116 p53 Agonism Beta-lactamase Assay, Phase 5 (AID 2283600)
In short: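 After the 460/530 nm beta-lactamase measurement, the wells received an ATP-detection luciferase reagent; signal was read 30 min later at RT. Compound treatment lasted 16 h on cells pre-incubated 5 h post-seeding.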

[12] = Tanguay_ZF_120hpf_YSE_legacy: (Legacy) Oregon State University Tanguay Lab 120 Hour Post-fertilization zebrafish Assay for Yolk Sac Edema (AID 2283634);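 on AC50: actives raise the incidence of yolk sac edema above the DMSO baseline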
In short: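 Presence or absence of yolk sac edema was recorded at 120 hpf in surviving larvae. These were wild-type Tropical 5D embryos, chorion removed at 4 hpf, held in static exposure at 28C from 6 hpf with 0.64% DMSO vehicle.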

[13] = Tanguay_ZF_120hpf_AXIS_legacy: (Legacy) Oregon State University Tanguay Lab 120 Hour Post-fertilization zebrafish Assay for Body Axis Malformation (AID 2283635);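 on AC50: potency for an increased fraction of larvae scored with body axis malformation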
In short: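 Binary scoring of axis defects at 120 hpf under brightfield, fitted positive versus DMSO. Tropical 5D embryos, chorion removed by pronase at 4 hpf, were singly exposed in sealed, dark plates at 28C from 6 hpf; DMSO 0.64% final.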

[14] = Tanguay_ZF_120hpf_EYE_legacy: (Legacy) Oregon State University Tanguay Lab 120 Hour Post-fertilization zebrafish Assay for Eye Malformation (AID 2283636)
In short: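 Read-out is binary presence or absence of eye malformation, scored by brightfield microscopy at 120 hpf. Single larvae were exposed from 6 hpf in embryo medium containing 0.64% DMSO, with DMSO as baseline.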

[15] = biological target: Cellular tumor antigen p53 (Homo sapiens) (UniProt P04637); experiment: TOX21_p53_BLA_p2_ratio: Tox21 HCT-116 p53 Agonism Beta-lactamase Assay, Ratio, Phase 2 (AID 2283592)
In short: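 Gain-of-signal p53 agonism was scored from the beta-lactamase FRET ratio (460/530 nm, 405 nm excitation) in HCT116 cells treated 16 h at 37C, 5% CO2, with DMSO serving as negative control and baseline.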

[16] = Tanguay_ZF_120hpf_MORT_legacy: (Legacy) Oregon State University Tanguay Lab 120 Hour Post-fertilization zebrafish Assay for Mortality (AID 2283633)
In short: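 Static waterborne exposure from 6 to 120 hpf at 28C of single dechorionated wild-type (5D) embryos per well, 0.64% DMSO final. Death recorded present/absent by brightfield at 24 and 120 hpf.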

[17] = TOX21_p53_BLA_p4_viability: Viability Assessment in the Tox21 HCT-116 p53 Agonism Beta-lactamase Assay, Phase 4 (AID 2283597);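 further: hits lower the luminescence signal meaning cytotoxicity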
In short: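 Following a 16 h exposure at 37C, the treated HCT116 wells were first read for the FRET ratio. They were then lysed with CellTiter-Glo, and ATP luminescence was recorded after 30 min at room temperature.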

[18] = read-out: UDP glucuronosyltransferase (UGT1A6), UGT1A6 (gene 54578); experiment: LTEA_HepaRG_UGT1A6: Life Technologies and Expression Analysis (LTEA) Assay for UDP glucuronosyltransferase (UGT1A6) using HepaRG (AID 2283539; active means hit-call score of the fitted dose curve at least 0.9, where 1 is the maximum; inactive means score below 0.9); conditions: mRNA level, 48 h; actives raise or lower the signal
In short: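 Expression was quantified by TaqMan qRT-PCR on Fluidigm arrays with ACTB/GAPDH/POLR2A normalization and bidirectional fitting against 0.5% DMSO. HepaRG cells (~100,000/well) were treated in duplicate for 48 h at eight half-log concentrations up to 100 uM in serum-free induction medium.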

Measured: AC50

Chain of Cellular tumor antigen p53 (Homo sapiens) (P04637 whole entry, looked up): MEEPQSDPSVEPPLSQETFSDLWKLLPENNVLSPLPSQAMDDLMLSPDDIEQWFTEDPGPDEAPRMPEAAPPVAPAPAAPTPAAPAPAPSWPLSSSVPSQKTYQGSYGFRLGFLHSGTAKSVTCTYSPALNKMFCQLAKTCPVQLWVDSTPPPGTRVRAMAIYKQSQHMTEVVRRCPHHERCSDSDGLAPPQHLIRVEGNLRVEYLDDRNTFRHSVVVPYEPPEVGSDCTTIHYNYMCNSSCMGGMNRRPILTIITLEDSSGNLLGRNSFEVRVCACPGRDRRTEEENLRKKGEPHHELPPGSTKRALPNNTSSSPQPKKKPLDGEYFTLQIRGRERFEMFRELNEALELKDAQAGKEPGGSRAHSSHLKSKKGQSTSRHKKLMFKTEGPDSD

CC(C)Oc1cc(-n2nc(C(C)(C)C)oc2=O)c(Cl)cc1Cl
active: [2] 11.8 µM | [3] 86.3 µM | [4] 1.41 µM | [6] 84.6 µM | [11] 28.5 µM
not listed: [15] | [16] | [17] | [18]
inactive: all other assays above

N#CC(CCc1ccc(Cl)cc1)(Cn1cncn1)c1ccccc1 (stereo not given)
active: [2] 90.7 µM | [3] 75.5 µM | [4] 74.9 µM | [5] 80.3 µM | [6] 37.5 µM | [7] 56 µM
inactive: TIMP1, TIMP1 (gene 7076) | [15] | [8] | [10] | [11] | [12] | [13]

COC(=O)N(OC)c1ccccc1COc1ccn(-c2ccc(Cl)cc2)n1
active: TIMP1, TIMP1 (gene 7076) 68.4 µM | [1] 77.1 µM | [2] 7.22 µM | [3] 78.5 µM | [4] 82.4 µM | [6] 71.5 µM | [15] 1.09 µM | [10] 1.9 µM
inactive: [5] | [7] | [8] | [11] | [12] | [13] | [14]

COc1nc(NC(C)C)nc(NC(C)C)n1
active: [4] 11.4 µM
not listed: [7] | [8] | [9] | [11] | [15] | [17] | [18]
inactive: all other assays above

CCCN(CCC)c1c([N+](=O)[O-])cc(S(N)(=O)=O)cc1[N+](=O)[O-]
active: TIMP1, TIMP1 (gene 7076) 93.9 µM | [4] 7.17 µM and 86.5 µM and 89.5 µM | [5] 96.7 µM and 79.1 µM | [6] 76.5 µM and 78.3 µM and 77.5 µM
inactive: TIMP1, TIMP1 (gene 7076) | [2] | [5] | [12] | [13] | [14]

CC1COC(Cn2cncn2)(c2ccc(Oc3ccc(Cl)cc3)cc2Cl)O1 (stereo not given)
active: TIMP1, TIMP1 (gene 7076) 77 µM | [1] 72.2 µM | [2] 7.86 µM | [3] 11.6 µM | [4] 50 µM | [6] 58.7 µM | [7] 78.7 µM | [9] 46.1 µM | [10] 66.3 µM | [12] 8.51 µM
inactive: [5] | [8] | [11]

CO/C=C(/C(=O)OC)c1ccccc1Oc1cc(Oc2ccccc2C#N)ncn1
inactive: TIMP1, TIMP1 (gene 7076) | [2] | [5] | [7] | [15] | [8] | [10] | [11] | [12] | [13] | [14]
active: [2] 93.2 µM and 80.5 µM | [3] 84.8 µM and 83.1 µM and 83 µM | [4] 88.7 µM and 87.6 µM and 83.3 µM | [6] 74.8 µM and 77.6 µM and 80.7 µM | [12] 5.69 µM

Cc1cc(Cl)ccc1OCC(=O)O
not listed: [9] | [16] | [18]
inactive: all other assays above

CS/C(C)=N/OC(=O)N(C)SN(C)C(=O)O/N=C(\C)SC
active: [4] 29.1 µM | [13] 24.4 µM
not listed: [1] | [7] | [8] | [9] | [15] | [16] | [17]
inactive: all other assays above

CCc1nn(C)c(C(=O)NCc2ccc(C(C)(C)C)cc2)c1Cl
active: TIMP1, TIMP1 (gene 7076) 28 µM | [2] 1.06 µM | [3] 12.1 µM | [4] 27.8 µM | [18] 37.1 µM | [5] 13.6 µM | [6] 27.3 µM | [7] 46.1 µM | [11] 46.1 µM | [12] 6 µM
inactive: [8] | [13] | [14]

COc1cnc(OC)n2nc(NS(=O)(=O)c3c(OCC(F)F)cccc3C(F)(F)F)nc12
active: [2] 50 µM | [4] 19 µM
not listed: [1] | [9] | [10] | [12] | [15] | [17]
inactive: all other assays above

CC1=C(C(=O)Nc2ccccc2)SCCO1
active: [2] 17 µM | [4] 50 µM
not listed: [1] | [9] | [14] | [15] | [16] | [17]
inactive: all other assays above

CCON=C(CC)C1=C(O)CC(c2c(C)cc(C)cc2C)CC1=O (stereo not given)
active: [2] 50 µM | [4] 27.9 µM
not listed: [9] | [15] | [16] | [17] | [18]
inactive: all other assays above
